Test results: PubChem BioAssay
Calls of active or inactive are those of the source.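 The calls were made as follows, unless noted: active = NADPH fluorescence slope more negative than the mean of all samples by about 3 SD, 99.7% confidence; inactive = the rest.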

Tests used:
[1] = inhibitors of TNFa-induced NFkB p65 translocation, primary screen, imaging, HUVEC, MLSMR starter and 10KST1 sets (AID 438;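 active = inhibition above 20% together with a positive visual image hit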;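 also: compound added about 3h40 before a 20 min TNFalpha stimulation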;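 as to inhibition: signal is the nuclear over cytoplasmic p65 intensity ratio per well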); settings: HUVEC TNFa-induced p65 nuclear translocation; cell count: measured here: nuclei count (cytotoxicity indicator), at 2.08 µM; inhibition: at 2 µM, stronger effect = higher value, 0% TNFa-plus-vehicle, 100% no-TNFa wells
[2] = inhibitors of mutant huntingtin aggregation, primary screen, imaging, exon1htt(103Q)mCFP cells, high-content imaging (AID 483;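 active = visual image review flags a hit and inhibition of aggregation exceeds 20%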;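 also: compound exposure lasted 3 days before fixation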;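 as to nuclei count: percent of the per-plate median nuclei count of sample wells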); settings: exon1htt(103Q)mCFP cell line, aggregate imaging, at 2 µM; inhibition of aggregation: stronger effect = higher value; nuclei count: measured here: cell count, toxicity
[3] = inhibitors of E-selectin induction by TNFa, primary screen, imaging, HUVEC, immunofluorescence, MLSMR starter and 10KST1 sets (AID 487;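 active = visually confirmed hit in the image check and inhibition above 20%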;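 as to inhibition: signal is fraction of cell area covered by stained E-selectin grains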;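 as to nuclei count: 100% = median nuclei count of all wells on the same plate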); settings: HUVEC TNFalpha-induced E-selectin immunofluorescence imaging, at 2 µM; inhibition: stronger effect = higher value; nuclei count: measured here: cell number, toxicity
[4] = target: Voltage-gated potassium channel subunit beta-2 (Rattus norvegicus) (UniProt P62483); experiment: KvBeta enzyme negative modulators, primary screen, biochemical, NADPH fluorescence (AID 622;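 active = fluorescence slope higher than the sample average by over 3 SD, cut at about -0.22 in these data, passing the limit was not always enough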;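 also: slope of raw intensity against log time taken from 70 to 1610 s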); settings: recombinant KvBeta, 4-cyanobenzaldehyde reduction, at 10 µM, stronger effect = higher value
Sequence of Voltage-gated potassium channel subunit beta-2 (Rattus norvegicus) (P62483 whole entry, looked up): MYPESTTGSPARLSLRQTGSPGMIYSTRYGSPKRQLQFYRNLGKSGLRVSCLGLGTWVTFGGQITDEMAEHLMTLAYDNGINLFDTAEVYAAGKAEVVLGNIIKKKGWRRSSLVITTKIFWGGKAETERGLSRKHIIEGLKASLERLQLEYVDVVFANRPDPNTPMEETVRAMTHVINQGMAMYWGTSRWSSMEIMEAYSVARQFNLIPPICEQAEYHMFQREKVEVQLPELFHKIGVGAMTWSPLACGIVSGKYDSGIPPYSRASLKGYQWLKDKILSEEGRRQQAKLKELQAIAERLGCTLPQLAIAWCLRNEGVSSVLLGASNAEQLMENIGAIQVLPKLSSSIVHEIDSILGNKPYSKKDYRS

[5] = target: Voltage-gated potassium channel subunit beta-2 (Rattus norvegicus) (UniProt P62483); experiment: KvBeta positive modulators, primary screen, biochemical, NADPH fluorescence (AID 623); settings: Recombinant KvBeta, NADPH fluorescence decrease slope, 10 min; at 10 µM; stronger effect = lower value;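 also: fluorescence intensity change per second fitted from 20 to 320 s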
[6] = target: Alpha-2C adrenergic receptor (Homo sapiens) (UniProt P18825); experiment: modulators of alpha2C/GIRK thallium flux, primary screen, cell-based, HEK293 alpha2C/GIRK1/2 (AID 624;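 active = fluorescence slope after compound addition differing from the mean of all screened samples at 99.7% confidence, in either direction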;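 also: slope of fluorescence ratio to pre-addition baseline per second over 15 to 24 s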); settings: thallium flux BTC fluorescence, at 10 µM, actives lie on both sides
Sequence of Alpha-2C adrenergic receptor (Homo sapiens) (P18825 whole entry, looked up): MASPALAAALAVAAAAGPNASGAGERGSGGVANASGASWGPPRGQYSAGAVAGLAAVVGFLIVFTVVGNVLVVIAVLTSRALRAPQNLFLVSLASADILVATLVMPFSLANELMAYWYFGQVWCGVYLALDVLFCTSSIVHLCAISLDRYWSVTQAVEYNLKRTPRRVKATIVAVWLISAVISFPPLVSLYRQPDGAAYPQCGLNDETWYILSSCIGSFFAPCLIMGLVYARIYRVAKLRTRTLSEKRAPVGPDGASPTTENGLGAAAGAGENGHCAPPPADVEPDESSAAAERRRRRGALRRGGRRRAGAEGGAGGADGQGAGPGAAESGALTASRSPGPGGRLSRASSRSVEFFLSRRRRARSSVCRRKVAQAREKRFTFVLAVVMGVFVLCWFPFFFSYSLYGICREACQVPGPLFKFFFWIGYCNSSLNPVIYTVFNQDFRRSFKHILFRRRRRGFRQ

[7] = inhibitors of Sendai virus-induced IRF3 signaling, primary screen, TLR/RLR signaling modifier project, cell-based, Sendai virus stimulus, luciferase, 10K MLSCN set (AID 602276;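 active = inhibition at or above 50% at 10 µM; inactive = inhibition below 50%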;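 also: firefly luciferase from ISG56 promoter only with Renilla not read in this screen; 0% = Sendai virus plus DMSO and 100% = medium plus DMSO without virus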); settings: HEK293 RL24 IRF3 luciferase reporter, at 10 µM, stronger effect = higher value
[8] = inhibitors of poly I:C-induced TLR3 signaling, primary screen, cell-based, poly I:C stimulus, luciferase, 10K MLSCN set (AID 602277;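 active = inhibition of the reporter signal at or above 50%; inactive = inhibition below 50%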); settings: HEK293-TLR3 RL24 IRF3 luciferase reporter, at 10 µM, stronger effect = higher value

| Compound | cell count [1] | inhibition [1] | inhibition of aggregation [2] | nuclei count [2] [%] | inhibition [3] | nuclei count [3] [%] | fluorescence slope [4] | NADPH fluorescence slope [5] | slope [6] | inhibition [7] | inhibition [8] |
| --- | --- | --- | --- | --- | --- | --- | --- | --- | --- | --- | --- |
| COc1ccc(CN(C(=O)c2cccs2)c2nccs2)cc1OC | 457 | 3.9% (inactive) | -1.2% (inactive) | 112 | -60.6% (inactive) | 111 | -0.458 (inactive) | -3e-05 (inactive) | 0.00675 (inactive) | -2.48% (inactive) | 21.6% (inactive) |
| CC(=O)Nc1ccc(S(=O)(=O)N2CCC(c3nc4ccccc4[nH]3)CC2)cc1 | 232 | 0% (inactive) | 14.3% (inactive) | 93.3 | 17.7% (inactive) | 84.3 | -0.584 (inactive) | -6.2e-05 (inactive) | 0.00595 (inactive) | 7.22% (inactive) | 17.6% (inactive) |
| CCOC(=O)Nc1c(O)ccc2oc(C)c(-c3ccccc3)c12 | 271 | -6.4% (inactive) | -22% (inactive) | 104 | -63.2% (inactive) | 106 | -0.5 (inactive) | -0.000121 (inactive) | 0.0037 (inactive) | 18.3% (inactive) | 28.6% (inactive) |
| COc1ccccc1CC(=O)NCc1ccc2c(c1)OCO2 | 372 | -0.6% (inactive) | -2.1% (inactive) | 101 | -81% (inactive) | 114 | -0.392 (inactive) | -5.4e-05 (inactive) | 0.00532 (inactive) | 7.81% (inactive) | -10.6% (inactive) |
| Cc1c(NC2=NC3(CCCCC3)Cc3ccccc32)c(=O)n(-c2ccccc2)n1C | 716 | -5.3% (inactive) | 6.1% (inactive) | 101 | 59.1% (active) | 72.3 | -0.354 (inactive) | -6.6e-05 (inactive) | 0.00622 (inactive) | 13.1% (inactive) | 21.6% (inactive) |
| O=C(O)C1CC=CCC1C(=O)NCc1ccccc1 (centres undefined) | 625 | 6% (inactive) | -11% (inactive) | 107 | -28.4% (inactive) | 107 | -0.41 (inactive) | 3.8e-06 (inactive) | 0.00502 (inactive) | 10% (inactive) | 11.4% (inactive) |
| OCCn1c(-c2ccc3c(c2)OCO3)csc1=Nc1ccccc1 | 565 | 0.2% (inactive) | -0.6% (inactive) | 66.3 | -41.5% (inactive) | 112 | -0.59 (inactive) | -2.7e-05 (inactive) | 0.00284 (inactive) | -34% (inactive) | -121% (inactive) |
| Cc1ccc(S(=O)(=O)Cn2nnnc2CN(Cc2ccco2)CC2CCCO2)cc1 (centres undefined) | 380 | -1% (inactive) | 2.3% (inactive) | 99.8 | -58.1% (inactive) | 69.6 | -0.588 (inactive) | -4.2e-05 (inactive) | 0.00299 (inactive) | -5.71% (inactive) | 0.385% (inactive) |
| COc1ccccc1N1CCN(Cc2nc(N)nc(Nc3ccc(C)c(Cl)c3)n2)CC1 | 467 | -1.9% (inactive) | 17.2% (inactive) | 97.1 | -5.6% (inactive) | 100 | -0.501 (inactive) | 1e-05 (inactive) | 0.00625 (inactive) | 11.5% (inactive) | 29.6% (inactive) |
| CCCCP(=O)(CCCC)c1ccccc1C(=O)O | 404 | -2.2% (inactive) | 12.2% (inactive) | 81.7 | -21.2% (inactive) | 87.7 | -0.421 (inactive) | -9.2e-05 (inactive) | 0.00521 (inactive) | 6.88% (inactive) | 21.9% (inactive) |
| Cc1nnc(SCC(=O)N2CCN(S(=O)(=O)c3ccccc3)CC2)[nH]c1=O | 711 | 9.4% (inactive) | 7.1% (inactive) | 103 | -39.5% (inactive) | 127 | -0.509 (inactive) | -6e-05 (inactive) | 0.00552 (inactive) | 3.92% (inactive) | 13.4% (inactive) |
| CC(=O)Nc1cccc(OCC(O)Cn2cnc3ccccc32)c1 (centres undefined) | 632 | -20.4% (inactive) | 12.1% (inactive) | 101 | -23.9% (inactive) | 107 | -0.674 (inactive) | 1.3e-05 (inactive) | 0.00619 (inactive) | 14.1% (inactive) | 25.8% (inactive) |
| COc1cccc(-c2nnc(SCC(N)=O)n2-c2ccc(Cl)cc2)c1 | 327 | -6.5% (inactive) | -11.9% (inactive) | 107 | -60.5% (inactive) | 94.5 | -0.495 (inactive) | -0.000142 (inactive) | 0.00431 (inactive) | 8.3% (inactive) | 13.1% (inactive) |
| CCn1cc(C(=O)NCCCOC)c(=O)c2cc(S(=O)(=O)N(C)C3CCCCC3)ccc21 | 559 | -15.1% (inactive) | 18.2% (inactive) | 74.5 | -38.4% (inactive) | 100 | -0.678 (inactive) | 5.7e-06 (inactive) | 0.00665 (inactive) | 6.58% (inactive) | 28.2% (inactive) |
